54 sequences from the supplement of paper PMC11417369 can be followed below.

± gives the standard deviation of the averaged measurements. The full ranking holds about 25,000 sequences; the median of “ln(normalized median fluorescence intensity)” is about 8.9, and the highest 2% start at about 10. Only a selection was taken, and the highest values are over-represented in it overall.

For the assay, the system named is PfAP2-LT AP2 domain (GST-tagged). Description: gcPBM binding intensity (ln(normalized median fluorescence intensity)); higher = stronger DNA binding. The method, boiled down: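 After 1 h on an Agilent 4 × 180k array of primer-extended double-stranded 36-bp intergenic genomic probes and negative controls, bound GST-tagged P. falciparum DNA-binding domains were detected with Alexa488 anti-GST antibody and scanned at 488 nm. The domains had been expressed in E. coli, and binding took place in 1× PBS with 1% milk, 0.2 mg/ml BSA, 0.5% salmon testes DNA and 0.03% Triton X-100. Binding intensity is the highest Masliner-normalised natural-log median intensity across replicate spots of either probe orientation.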
On to “ATATAAAGAAAAGGAACACACAAATATATATATATA [CACACA_site463]”, for which the “gcPBM binding intensity (ln)” value amounted to 9.56 ± 0.25.

On to “TTTTATTTTTAAGGATGTACTCAATTGTTTATATAC [XGTACX_site3965]”, for which the “gcPBM binding intensity (ln)” value was determined as 8.85 ± 0.4. As for “AACAACTATTAATTTACACACATGTATTTATTTTAC [CACACA_site5683]”, the “gcPBM binding intensity (ln)” value worked out at 9.3 ± 0.4.

On to “TATAATATTCTATATGCATGTACACCATTCTTTATT [TGCATGCA_site688]”, for which the “gcPBM binding intensity (ln)” value came out at 9.15 ± 0.45. For “GGCATATATATATGCACACATACATATATACATGTG [CACACA_site3859]”, the “gcPBM binding intensity (ln)” value turned out to be 9.7 ± 0.3.

Take “TTAATATAAGCAAATACACACACACCGATATATATA [CACACA_site9269]”: the “gcPBM binding intensity (ln)” value was 9.8 ± 0.26. Then “AGTCTTTTACATTGCACACACATTTCTTTCCTTTTG [CACACA_site2988]”, with 9.61 ± 0.36; and “GACACCCATAAATATACACACGCACAACACAAAATA [CACACA_site8944]”, with 9.46 ± 0.38; and “CACACGCACGAACACACACACATATAAATATAAATA [CACACA_site6299]”, with 9.71 ± 0.44. As for “ACAAATAAATAAAAAACACACACAAATAAATAAATA [CACACA_site8708]”, the figure is 9.57 ± 0.38; as for “AATTTTTTATATGTCACACATTTATTATTATTATTA [CACACA_site4198]”, 8.83 ± 0.48; as for “AAAAAAAAAAAAAAAACACACAAACAAATGAATAAA [CACACA_site5769]”, 8.89 ± 0.5. Then “AAAAAAAAAAAAAACACACACATATATATATATATA [CACACA_site1891]”, with 10.1 ± 0.37. “AAATGCGCCATGTGTACACATATATATATATATATA [CACACA_site4649]”: the “gcPBM binding intensity (ln)” value is 10.1 ± 0.18. Then “TATAATATAAGGATCACACACAAACACCCATATATA [CACACA_site4468]”, with 9.56 ± 0.18; and “TATATAAATGGACACACACACACCTTATAATTATTA [CACACA_site6093]”, with 10 ± 0.38; and “AATACAGACAGACACACACACAAAATAAAATACAAA [CACACA_site245]”, with 9.95 ± 0.38. Then “GGAAAAAATATATGCACACCCCCCAAAAAAAAAAAA [CACACA_site2222]”, with 10.5 ± 0.13; and “AAAATACATAGACACACACACACACGGATATAAATA [CACACA_site7643]”, with 10.2 ± 0.2; and “AACAAAAAAACAAACACACACACACGCATATTTATA [CACACA_site7680]”, with 10.2 ± 0.29. As to “GTTACATACATATACACACACATATATATATATATA [CACACA_site901]”, the “gcPBM binding intensity (ln)” value was 10.2 ± 0.17. As for “AAAAAAATAAAAAATATATAAATAATTAATACATGT [GTGCAC_negctrl_site633]”, the figure is 8.62 ± 0.59; as for “TTTCTTTATTTATAATAATTTTTTATTAAAAATAGA [CACACA_negctrl_site1610]”, 8 ± 0.49. As for “TGCACAAAATTATGCACACACCTAAAATTAATTTTT [CACACA_site5596]”, the “gcPBM binding intensity (ln)” value is 9.06 ± 0.34. As for “TTATAAATTCAATGTACTACACAAAATGAATTTAAT [XGTACX_site6683]”, the figure is 8.53 ± 0.35; as for “CATATTATATTTTCATGTACACATAACATATTTATA [XGTACX_site4787]”, 8.76 ± 0.42; as for “TTTAGAGAAGTCAAGTGTACATATAAAATAATTCAC [XGTACX_site4997]”, 8.65 ± 0.35. As for “ACAATAAAAATTTATGCATGTGAATTGAAAAAAAAA [TGCATGCA_site1037]”, the figure is 8.72 ± 0.48; as for “ATAAGTGTATAAAAATGTACGTGTATAAAAATATGT [XGTACX_site8235]”, 9.06 ± 0.43. As for “TGTACCTACAAAATATGATATATTTTTATAAATTGT [XGTACX_negctrl_site498]”, the figure is 8.51 ± 0.47. On to “GTTACATACAGATACACACACATATATATATATATA [CACACA_site4652]”, for which the “gcPBM binding intensity (ln)” value came to 10.2 ± 0.4. Take “AGAGATATAAGAAAAGCACACACACCCAAAAAAAAA [CACACA_site8917]”: the “gcPBM binding intensity (ln)” value came to 9.96 ± 0.29.

For “AGAAAAAAACAACATGCACACGCACCCACAAAAAAA [CACACA_site7908]”, the “gcPBM binding intensity (ln)” value was 9.51 ± 0.28. As for “TATTTTTCCATATGCACACACACCGTATCTAGAATA [CACACA_site6654]”, the figure is 9.47 ± 0.37; as for “TATATATGTTCAATATGTACATATATATAAGTGTAT [XGTACX_site5157]”, 8.79 ± 0.41. Take “AAAAAAATAAAACACACACACAAAAAAATAAAAATA [CACACA_site465]”: the “gcPBM binding intensity (ln)” value stood at 9.56 ± 0.3. Regarding “GAATACACCACGCACACACACTTGAGAAAAAATAAA [CACACA_site7747]”, the “gcPBM binding intensity (ln)” value came out at 9.66 ± 0.47. For the sequence “TTATAAATAAAAAATACACACATATATATATATATA [CACACA_site207]”, the “gcPBM binding intensity (ln)” value was 9.64 ± 0.2. As for “TATATATATATATATATATATATATATATATGTTGT [TGCATGCA_negctrl_site24]”, the figure is 10.24 ± 0.085; as for “TATTTATTAAGACACACACACACACGCACAAAATAA [CACACA_site6254]”, 10.3 ± 0.33. Take “AAATTATAATATAATACACACATAAAAAAAAAAAAA [CACACA_site7]”: the “gcPBM binding intensity (ln)” value is 8.93 ± 0.47. As for “AAGCTTTCATAAAGATGTACTTTTTAAAAATAATCT [XGTACX_site5725]”, the figure is 8.28 ± 0.3. Then “TGAATGTAAGAAAATACACACTAGTATAGTAACACC [CACACA_site5131]”, with 9.24 ± 0.38; and “AAGGAATAATATAAAACACACACATAAATATAAATA [CACACA_site9115]”, with 9.6 ± 0.42; and “AGTATACGCAGACACACACACACATATATATATATA [CACACA_site1735]”, with 10.22 ± 0.042. For “GTATAATATGAACACACACACACACGCAAAAAAAAA [CACACA_site7036]”, the “gcPBM binding intensity (ln)” value is 10.19 ± 0.064.

“TACTGATCTTTCTAGGTGCGCTGCTACCATTATCGT [GTGCAC_site9538]”: the “gcPBM binding intensity (ln)” value is 8.99 ± 0.49. For “ATTTTTTCTTATAAAAAAGAAAAAGAAAAAGAAAAA [CACACA_negctrl_site1216]”, the “gcPBM binding intensity (ln)” value turned out to be 8.02 ± 0.42.

On to “TATACTCATATATAAACACACAAAAAAAAAAAAAAA [CACACA_site5165]”, for which the “gcPBM binding intensity (ln)” value amounted to 8.72 ± 0.45. As for “ATATATATATAAATATAAATATATATATATATATAT [CACACA_negctrl_site1685]”, the figure is 9.02 ± 0.23; as for “ATGCAAATGTGCATCACACACACTAATGGGTATGTA [CACACA_site2893]”, 9.41 ± 0.31; as for “CACATACAGATATATACACACAAATATAAATACACA [CACACA_site6512]”, 9.52 ± 0.4.

As to “GGTATACACAAGTATACACACATATATATATATATA [CACACA_site9063]”, the “gcPBM binding intensity (ln)” value is 10.16 ± 0.099. Then “AATAAACATATATACACACACAAAAAAAAAAACATA [CACACA_site424]”, with 9.59 ± 0.5.
